# Data from PubChem BioAssay (EPA / NIEHS).
# Results filed as inconclusive are left out. Active and inactive are the calls of the source. The calls were made as follows: active = hit-call score of the fitted dose curve at least 0.9, where 1 is the maximum; inconclusive = response in the unintended direction; inactive = score below 0.9.
# Legend:
# [1] = biological target: Adenosine receptor A1 (Bos taurus) (UniProt P28190); assay: NVS_GPCR_bAdoR_NonSelective: NovaScreen (NVS) G Protein-Coupled Receptor Assay for bovine Adenosine Receptor (AdoR), Non-selective Binding (AID 2283244)
# Summary of the method: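 Bovine striatal membranes, radioligand displacement binding, 1 h after dosing, filter-based scintillation counting. Screened in duplicate at 25 uM, then concentration-response up to 50 uM; loss of specific binding relative to DMSO.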
# [2] = biological target: human Serotonin, 5-Hydroxytryptamine Receptor 6 (5HT6), HTR6 (gene 3362) (UniProt P50406); assay: NVS_GPCR_h5HT6: NovaScreen (NVS) G Protein-Coupled Receptor Assay for human Serotonin, 5-Hydroxytryptamine Receptor 6 (5HT6) (AID 2283253)
# Description: NVS_GPCR_h5HT6 is a biochemical, single-readout assay that uses extracted gene-proteins from HEK293 in a cell-free assay. Measurements were taken 1 hour after chemical dosing in a 96-well plate.NVS_GPCR_h5HT6 is one of one assay component(s) measured or calculated from the NVS_GPCR_h5HT6 assay. It is designed to make measurements of radioligand binding, a form of binding reporter, as detected with scintillation counting signals by Filter-based radiodetection technology.Data from the assay component NVS_GPCR_h5HT6 was analyzed into 1 assay endpoint. This assay endpoint, NVS_GPCR_h5HT6, was analyzed in the positive analysis fitting direction relative to DMSO as the negative control and baseline of activity. […] Furthermore, this assay endpoint can be referred to as a primary readout, because the performed assay has only produced 1 assay endpoint. […]
# Binding assays used specific radioligands (tritiated, iodinated) with non-radioactive competitive displacement ligands in agonist or antagonist protocols (as indicated) and various reference compounds and inhibitors to titrate specific binding to receptors and transporters. Most enzyme assays (CYPs, kinases, phosphatases, proteases, HDACs) used recombinant protein and specific substrates (fluorescence mostly, some colorimetric and radioactive) and inhibitors, followed by a biochemical separation of substrate and product. […]
# [3] = biological target: human Serotonin, 5-Hydroxytryptamine Receptor 7 (5HT7), HTR7 (gene 3363) (UniProt P34969); assay: NVS_GPCR_h5HT7: NovaScreen (NVS) G Protein-Coupled Receptor Assay for human Serotonin, 5-Hydroxytryptamine Receptor 7 (5HT7) (AID 2283255);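 also: hits reduce specific radioligand binding relative to DMSO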
# Summary of the method: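 Radioligand displacement on membranes from CHO cells expressing human 5HT7, 1 h incubation, filter-based scintillation counting. Primary screen used a single 25 uM concentration in duplicate; actives were followed up in concentration series.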
# [4] = biological target: guinea pig Leukotriene D4 Receptor (LTD4), CYSLTR1 (gene 100135514) (UniProt Q2NNR5); assay: NVS_GPCR_gLTD4: NovaScreen (NVS) G Protein-Coupled Receptor Assay for guinea pig Leukotriene D4 Receptor (LTD4) (AID 2283248)
# Summary of the method: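 Radioligand displacement on guinea pig lung membranes, 1 h incubation, filtration and scintillation counting; DMSO as negative control. Duplicate 25 uM primary screen, then singleton concentration-response up to 50 uM.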
# [5] = biological target: human Serotonin, 5-Hydroxytryptamine Receptor 5A (5HT5A), HTR5A (gene 3361) (UniProt P47898); assay: NVS_GPCR_h5HT5A: NovaScreen (NVS) G Protein-Coupled Receptor Assay for human Serotonin, 5-Hydroxytryptamine Receptor 5A (5HT5A) (AID 2283251)
# Summary of the method: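 Cell-free radioligand displacement binding on HEK293-derived membrane protein, 1 h incubation, filter-based scintillation counting. Primary screen in duplicate at 25 uM, actives followed in concentration series; loss of signal fitted versus DMSO.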
# Sequence of human Serotonin, 5-Hydroxytryptamine Receptor 6 (5HT6), HTR6 (gene 3362) (P50406 whole entry, looked up): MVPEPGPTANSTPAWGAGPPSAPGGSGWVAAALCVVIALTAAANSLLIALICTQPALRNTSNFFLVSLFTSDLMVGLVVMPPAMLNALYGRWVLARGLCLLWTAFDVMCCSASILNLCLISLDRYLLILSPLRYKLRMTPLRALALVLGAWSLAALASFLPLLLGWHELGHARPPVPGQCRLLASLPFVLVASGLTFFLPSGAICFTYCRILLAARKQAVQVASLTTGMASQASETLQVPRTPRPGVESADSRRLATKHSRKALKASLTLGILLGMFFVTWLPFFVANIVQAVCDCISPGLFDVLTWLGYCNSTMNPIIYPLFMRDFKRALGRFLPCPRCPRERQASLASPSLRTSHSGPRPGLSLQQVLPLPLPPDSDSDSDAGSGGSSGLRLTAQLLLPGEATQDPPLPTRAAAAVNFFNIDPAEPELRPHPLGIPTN
# Sequence of human Serotonin, 5-Hydroxytryptamine Receptor 7 (5HT7), HTR7 (gene 3363) (P34969 whole entry, looked up): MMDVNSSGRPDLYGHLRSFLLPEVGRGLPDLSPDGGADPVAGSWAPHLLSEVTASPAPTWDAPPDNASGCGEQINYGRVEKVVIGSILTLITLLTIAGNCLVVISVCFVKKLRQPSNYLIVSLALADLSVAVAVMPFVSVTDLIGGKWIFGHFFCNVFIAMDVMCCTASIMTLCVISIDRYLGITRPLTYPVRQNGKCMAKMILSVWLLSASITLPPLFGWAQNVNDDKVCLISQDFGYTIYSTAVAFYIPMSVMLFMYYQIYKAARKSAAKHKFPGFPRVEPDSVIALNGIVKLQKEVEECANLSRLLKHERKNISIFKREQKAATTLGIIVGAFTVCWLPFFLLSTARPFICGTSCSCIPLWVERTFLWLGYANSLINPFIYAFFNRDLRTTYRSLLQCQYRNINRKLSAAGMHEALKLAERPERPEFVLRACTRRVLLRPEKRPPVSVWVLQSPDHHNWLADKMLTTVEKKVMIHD
# Sequence of Adenosine receptor A1 (Bos taurus) (P28190 whole entry, looked up): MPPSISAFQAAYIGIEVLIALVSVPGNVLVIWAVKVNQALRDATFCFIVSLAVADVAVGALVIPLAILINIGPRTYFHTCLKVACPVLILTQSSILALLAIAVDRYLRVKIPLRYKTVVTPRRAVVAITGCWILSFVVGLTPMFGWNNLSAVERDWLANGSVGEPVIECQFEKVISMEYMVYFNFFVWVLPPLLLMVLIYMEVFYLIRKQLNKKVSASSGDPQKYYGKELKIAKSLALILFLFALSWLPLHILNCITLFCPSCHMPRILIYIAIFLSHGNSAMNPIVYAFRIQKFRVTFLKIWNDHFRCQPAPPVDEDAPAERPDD
# Sequence of guinea pig Leukotriene D4 Receptor (LTD4), CYSLTR1 (gene 100135514) (Q2NNR5 whole entry, looked up): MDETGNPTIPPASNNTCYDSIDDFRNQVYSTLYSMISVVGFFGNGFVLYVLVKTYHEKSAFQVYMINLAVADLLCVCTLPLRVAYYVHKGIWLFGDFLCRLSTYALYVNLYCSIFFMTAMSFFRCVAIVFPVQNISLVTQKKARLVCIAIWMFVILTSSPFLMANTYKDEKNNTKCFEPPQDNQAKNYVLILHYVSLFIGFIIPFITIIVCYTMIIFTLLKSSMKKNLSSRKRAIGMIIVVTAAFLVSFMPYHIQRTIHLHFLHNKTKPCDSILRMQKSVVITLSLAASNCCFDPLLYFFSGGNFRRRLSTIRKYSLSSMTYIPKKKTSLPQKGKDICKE
# Sequence of human Serotonin, 5-Hydroxytryptamine Receptor 5A (5HT5A), HTR5A (gene 3361) (P47898 whole entry, looked up): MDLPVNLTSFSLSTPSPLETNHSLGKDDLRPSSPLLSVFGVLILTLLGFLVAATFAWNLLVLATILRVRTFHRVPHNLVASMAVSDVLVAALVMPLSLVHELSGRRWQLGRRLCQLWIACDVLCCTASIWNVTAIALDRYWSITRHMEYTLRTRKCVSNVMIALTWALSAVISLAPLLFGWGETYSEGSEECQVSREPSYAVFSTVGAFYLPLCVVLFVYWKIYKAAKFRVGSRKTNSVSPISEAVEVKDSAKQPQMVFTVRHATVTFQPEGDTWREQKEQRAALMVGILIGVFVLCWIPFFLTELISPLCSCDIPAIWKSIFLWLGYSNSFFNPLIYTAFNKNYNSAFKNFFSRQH
compound,measurement,setting,value
CCCN(CCC)c1c([N+](=O)[O-])cc(C(C)C)cc1[N+](=O)[O-],outcome,[1],inactive
CSC(C)(C)C=NO,outcome,[1],inactive
same,outcome,[2],inactive
same,outcome,[3],inactive
ClC(Cl)c1ccccc1,outcome,[4],inactive
c1nc[nH]n1,outcome,[4],inactive
CCCCN(CCCC)SN(C)C(=O)Oc1cccc2c1OC(C)(C)C2,outcome,[5],inactive
CCC(C)(C)c1ccc(O)cc1,outcome,[2],inactive
Nc1cc2c3c(c1)C(c1ccccc1)=N[C@@H](NC(=O)c1cccnc1)C(=O)N3CC2,outcome,[3],inactive
